# Test results reported in PubChem BioAssay (Tox21).
# Where “and” joins values, the source holds several entries; their conditions need not be identical. Identical values can stand only once. Records with an inconclusive call do not appear. Where a call stands in place of a potency, no number is given. Some compounds were tested as several samples or in several runs, with calls that do not always agree. Calls of active or inactive are those of the source. Unless noted, calls follow the shape of the dose curve; as a rule, active = well fitted curve in the direction sought with a large enough effect in the repeat runs; inconclusive = weak or mixed curves; inactive = no such curve, though single readings can be large; an effect the other way counts as inactive or inconclusive.
# Assays:
# [1] = qHTS assay to identify small molecule agonists of H2AX - cell viability counter screen (AID 1224847; calls by dose curve; also: nearly all actives have a fitted effect of over 30% in size; also: potency is read from the fitted curve at half-maximal effect)
# Method in brief: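 Quantitative HTS viability measurement: CHO-K1 wild-type cells in serum (10% FBS) medium, short 3 hr drug exposure at 37C with 0.76% DMSO, CellTiter-Glo luminescent detection.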
# [2] = qHTS RealTime-Glo MT Cell Viability Assay in HepG2 cells - 24 hour (AID 1224867); also: nearly all actives have a fitted effect of over 50% in size; also: potency is read from the fitted curve at half-maximal effect
# Method in brief: (§1)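 Luminescence read-out: viable HepG2 cells reduce a prosubstrate to a NanoLuc substrate, giving a signal proportional to live cell number. Reads taken at 0, 8, 16, 24, 32 and 40 h of compound exposure at 37 C.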
# [3] = qHTS RealTime-Glo MT Cell Viability Assay in HEK293 cells - 32 hour (AID 1224868); also: nearly all actives have a fitted effect of over 50% in size; also: potency is read from the fitted curve at half-maximal effect
# Method in brief: (§2)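 Nonlytic real-time viability readout: viable cells convert prosubstrate to NanoLuc substrate, giving luminescence proportional to live cell number. HEK293, 600 cells/well, compound added after 5 h, continuous culture at 37 C.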
# [4] = A CellTox Green Cytotoxicity Assay to monitor cytotoxicity in HEK293 cells - 0 hour (AID 1224869); also: nearly all actives have a fitted effect of over 50% in size; also: potency is read from the fitted curve at half-maximal effect
# Method in brief: (§3)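 Read-out: fluorescence of a cell-impermeant cyanine dye staining DNA of dead cells, proportional to cytotoxicity. HEK293, 600 cells/well with reagent, compound (23 nL DMSO) added after 5 h; reads at 0, 8, 16, 24, 32, 40 h.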
# [5] = A CellTox Green Cytotoxicity Assay to monitor cytotoxicity in HEK293 cells - 40 hour (AID 1224871); also: nearly all actives have a fitted effect of over 45% in size; also: potency is read from the fitted curve at half-maximal effect
# Method in brief: as §3
# [6] = qHTS RealTime-Glo MT Cell Viability Assay in HEK293 cells - 16 hour (AID 1224872); also: nearly all actives have a fitted effect of over 50% in size; also: potency is read from the fitted curve at half-maximal effect
# Method in brief: as §2
# [7] = qHTS RealTime-Glo MT Cell Viability Assay in HepG2 cells - 8 hour (AID 1224873); also: nearly all actives have a fitted effect of over 55% in size; also: potency is read from the fitted curve at half-maximal effect
# Method in brief: (§4)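 HepG2 cells mixed with RealTime-Glo MT reagents (NanoLuc plus cell-permeant prosubstrate) were seeded at 600 cells/well, incubated 5 h at 37 C/5% CO2, then pinned with compounds in DMSO; nonlytic luminescence tracked viability during 40 h treatment.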
# [8] = qHTS RealTime-Glo MT Cell Viability Assay in HEK293 cells - 40 hour (AID 1224874); details: RealTime-Glo luminescence; max response: stronger effect = lower value; also: nearly all actives have a fitted effect of over 50% in size; also: potency is read from the fitted curve at half-maximal effect
# Method in brief: (§5)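 Luminescence readout at each listed time point; HEK293, 600 cells/well, RealTime-Glo MT reagent added with cells; compounds pinned (23 nL in DMSO) after 5 h at 37 C; continuous culture at 37 C.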
# [9] = A CellTox Green Cytotoxicity Assay to monitor cytotoxicity in HEK293 cells - 24 hour (AID 1224875); also: nearly all actives have a fitted effect of over 45% in size; also: potency is read from the fitted curve at half-maximal effect
# Method in brief: as §3
# [10] = A CellTox Green Cytotoxicity Assay to monitor cytotoxicity in HepG2 cells - 16 hour (AID 1224876); also: nearly all actives have a fitted effect of over 45% in size; also: potency is read from the fitted curve at half-maximal effect
# Method in brief: (§6)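 HepG2, 600 cells/well premixed w/ CellTox Green; 5 h settle, 37 C/5% CO2; pintool cpd add (DMSO); 37 C, 40 h; fluorescence read at 0, 8, 16, 24, 32, 40 h.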
# [11] = qHTS RealTime-Glo MT Cell Viability Assay in HepG2 cells - 32 hour (AID 1224877); also: nearly all actives have a fitted effect of over 55% in size; also: potency is read from the fitted curve at half-maximal effect
# Method in brief: as §1
# [12] = A CellTox Green Cytotoxicity Assay to monitor cytotoxicity in HepG2 cells - 24 hour (AID 1224878); also: nearly all actives have a fitted effect of over 45% in size; also: potency is read from the fitted curve at half-maximal effect
# Method in brief: as §6
# [13] = A CellTox Green Cytotoxicity Assay to monitor cytotoxicity in HepG2 cells - 40 hour (AID 1224879); also: nearly all actives have a fitted effect of over 40% in size; also: potency is read from the fitted curve at half-maximal effect
# Method in brief: as §6
# [14] = qHTS RealTime-Glo MT Cell Viability Assay in HEK293 cells - 0 hour (AID 1224880)
# Method in brief: as §5
# [15] = A CellTox Green Cytotoxicity Assay to monitor cytotoxicity in HEK293 cells - 32 hour (AID 1224881); also: nearly all actives have a fitted effect of over 40% in size; also: potency is read from the fitted curve at half-maximal effect
# Method in brief: as §3
# [16] = qHTS assay to identify small molecule agonists of the hypoxia (HIF-1) signaling pathway (AID 1224846; active = well fitted activation curve with a large enough effect in the signal ratio in the repeat runs, not every such curve was filed as active; the % refers to the signal ratio)
# Method in brief: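 Beta-lactamase FRET read-out (CCF4-AM substrate) from ME-180 cells carrying an HRE-driven bla reporter, after 17 hrs compound exposure at 37C/5% CO2. Cells were seeded at 2,000 per well in 0.5% dialyzed FBS medium and preincubated 5 hrs.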
# [17] = qHTS assay to identify small molecule antagonists of the estrogen related receptor (ERR) signaling pathway from Tox21 library (AID 1224848); also: nearly all actives have a fitted effect of over 50% in size; also: potency is read from the fitted curve at half-maximal effect
# Method in brief: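 First, 2,000 ERR cells per well were plated and held 6 h at 37 C/5% CO2. Next, compounds in DMSO were pinned in and left 18 h at 37 C. Finally, ONE-Glo was added and luminescence read after 30 min at room temperature.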
# [18] = qHTS assay to identify small molecule agonists of the estrogen related receptor (ERR) signaling pathway from Tox21 library (AID 1224849; calls by dose curve; also: nearly all actives have a fitted effect of over 15% in size); details: ERR reporter cell line, ONE-Glo luciferase, 18 h; at 92.4 µM (top of the series)
# Method in brief: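 Luminescence readout (ONE-Glo, 30 min RT) after 18 h compound exposure at 37 C of NTP-supplied ERR reporter cells; cells were plated 6 h before compound addition by pin tool.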
# [19] = qHTS RealTime-Glo MT Cell Viability Assay in HepG2 cells - 40 hour (AID 1224870); also: nearly all actives have a fitted effect of over 50% in size
# Method in brief: as §4
SMILES,Potency [1],Potency [2],Potency [3],Potency [4],Potency [5],Potency [6],Potency [7],Potency [8],Potency [9],Potency [10],Potency [11],Potency [12],Potency [13],Potency [14],Potency [15],outcome [16],Potency [17],"activity change, positive = activation [18]",max response [8],Potency [19]
CCC[CH2][Sn]([Cl])([CH2]CCC)[CH2]CCC,637 nM (active) and 713 nM (active),1.55 µM (active) and 549 nM (active),347 nM (active) and 490 nM (active),inactive,491 nM (active) and 549 nM (active),390 nM (active) and 692 nM (active),3.47 µM (active) and 1.38 µM (active),310 nM (active) and 436 nM (active),979 nM (active) and 2.45 µM (active),1.74 µM (active) and 1.23 µM (active),1.23 µM (active) and 436 nM (active),1.38 µM (active) and 2.19 µM (active),1.38 µM (active) and 692 nM (active),inactive,618 nM (active) and 776 nM (active),–,–,–,–,–
O=C1CCCO1,inactive,inactive,inactive,–,inactive,inactive,inactive,–,inactive,inactive,inactive,inactive,inactive,inactive,inactive,inactive,inactive,3.83% (inactive) and -0.0508% (inactive),17.8% (inactive) and -9.6% (inactive),–
C[C@]12CCC(=O)C=C1CC[C@@H]1[C@@H]2CC[C@@]2(C)[C@H]1CC[C@]2(C)O,71.9 µM (active) and inactive,inactive,22.1 µM (active),44 µM (active) and inactive,49.4 µM (active) and inactive,19.7 µM (active),inactive,19.7 µM (active),–,22.1 µM (active) and inactive,inactive,35 µM (active),19.7 µM (active) and 23.9 µM (active),inactive,–,inactive,–,–,–,inactive
CCCCCCCCCCCCCl,inactive,inactive,inactive,inactive and 24.5 µM (active),inactive and 17.4 µM (active),inactive,inactive,–,–,inactive and 13.8 µM (active),inactive,inactive and 12.3 µM (active),inactive and 12.3 µM (active),inactive,inactive and 19.5 µM (active),inactive,–,–,0% (inactive) and 16.5% (inactive),inactive
CC(C)(c1ccc(OCC2CO2)cc1)c1ccc(OCC2CO2)cc1 (stereo not drawn),inactive,inactive,inactive,–,inactive,inactive,inactive,–,inactive,inactive,inactive,inactive,inactive,inactive,–,inactive,61.9 µM (active),-61.1% (inactive) and -21.3% (inactive),-0.153% (inactive),–
CCCCCCCC[N+](C)(CCCCCCCC)CCCCCCCC,44.9 µM (active) and 567 nM (active) and 35.7 µM (active),10.9 µM (active) and 21.9 µM (active) and 9.77 µM (active),218 nM (active) and 138 nM (active) and 1.55 µM (active),inactive,24.5 µM (active) and 27.6 µM (active) and 12.3 µM (active),2.75 µM (active) and 1.1 µM (active) and 6.16 µM (active),17.3 µM (active) and 30.9 µM (active) and 17.4 µM (active),173 nM (active) and 138 nM (active) and 1.1 µM (active),21.8 µM (active) and 21.9 µM (active) and 9.77 µM (active),15.5 µM (active) and 21.9 µM (active) and 17.4 µM (active),9.75 µM (active) and 19.5 µM (active) and 8.71 µM (active),9.75 µM (active) and 19.5 µM (active) and 15.5 µM (active),13.8 µM (active) and 19.5 µM (active),inactive,–,–,–,–,–,–
CC(C)(O)C#N,inactive,inactive,inactive,inactive,inactive,inactive,inactive,–,inactive,inactive,inactive,inactive,inactive,inactive,inactive,inactive,–,–,1.12% (inactive) and 7.67% (inactive),inactive
CC(C)(c1ccccc1)c1ccc(O)cc1,112 µM (active) and 101 µM (active),inactive,27.5 µM (active),inactive,24.3 µM (active) and 27.5 µM (active),48.6 µM (active) and 30.9 µM (active),inactive and 49 µM (active),43.3 µM (active) and 27.5 µM (active),21.7 µM (active) and 43.6 µM (active),24.5 µM (active),inactive,48.6 µM (active) and 21.9 µM (active),48.6 µM (active) and 24.5 µM (active),inactive,27.3 µM (active) and 24.5 µM (active),–,–,–,–,–
COP(=S)(OC)SCn1nnc2ccccc2c1=O,inactive,inactive,–,inactive,inactive,–,inactive,48 µM (active),inactive,inactive,inactive,inactive,inactive,inactive,–,inactive,53.4 µM (active) and 61.1 µM (active),-43.4% (inactive) and -47.5% (inactive),–,inactive
CC(O)CN(CC(C)O)CC(C)O (stereo not drawn),inactive,inactive,inactive,inactive,inactive,inactive,inactive,–,inactive,inactive,inactive,inactive,inactive,inactive,inactive,inactive,–,–,2.85% (inactive) and 7.82% (inactive),inactive
